C diff growth: C. difficile growth inhibition; Clostridium difficile clinical isolate growth, OD600, 24 h; active compounds read low; growth activity, negative = inhibition, % at 16 µg/mL (by protocol); 0.25% of 86,000 active;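 active means mean growth activity at or below -80% and every replicate also at or below -80%; inconclusive means mean at or below -80% but some replicate above -80%; inactive means mean growth activity above -80%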;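 further: 0% = DMSO wells and -100% = levofloxacin 16 µg/mL wells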
Pf Dd2 growth: inhibitors of Plasmodium falciparum Dd2 growth; P. falciparum Dd2 growth, SYBR Green, 72 h; active compounds read low; activity change, % at 10 µM; 2.3% of 94,000 active; in the data active means activity change below about -80%; inconclusive means no clear call, values can overlap the other calls
T cruzi growth-1: blocks T. cruzi growth in NIH3T3 culture. T. cruzi beta-gal in NIH3T3, GalScreen luminescence, 90 h. inhibition, % at 8.34 µM. 5.9% of 77,000 active. AID 624255;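 active means mean inhibition above about 93%, with at least 55% of replicates each passing it, limit read from the data, passing the limit was not always enough; inconclusive means only one of those two conditions holds; inactive means neither condition holds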
T cruzi growth-2: inhibitors of T. cruzi proliferation; shares compounds with T cruzi growth-1; T. cruzi beta-gal in NIH3T3, GalScreen luminescence, 90 h; inhibition, % at 8.35 µM; 72% of 5,600 active;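 active means mean replicate inhibition above about 95% and at least 55% of replicates individually reaching it, limit read from the data; inconclusive means only one of the two criteria is met; inactive means neither criterion is met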
T cruzi growth-3: Trypanosoma cruzi proliferation inhibition | shares compounds with T cruzi growth-1 | T. cruzi beta-gal in NIH3T3, GalScreen luminescence, 90 h | inhibition, % at 2.09 µM | 21% of 5,600 active | AID 651740;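 active means mean inhibition above about 95%, with at least 55% of replicates also reaching it, limit read from the data; inconclusive means meets just one of the two conditions; inactive means meets neither condition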;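 further: plate controls were neutral control median for no effect and positive control median for full effect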
NIH3T3 tox: cytotoxicity in mouse NIH/3T3 fibroblasts; 14% of 5,600 active; shares compounds with T cruzi growth-1; cytotoxicity (signal decrease), % at 8.35 µM; NIH/3T3 viability, CellTiter-Glo ATP luminescence, 90 h;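 active means mean signal decrease across replicates above about 35% based on untreated-well scatter, with enough replicates individually passing, limit read from the data; inconclusive means no rule stated though some were filed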;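 further: 0% = median of neutral control wells and 100% = median of positive control wells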
3T3 cytotox 2: kills mouse NIH/3T3 fibroblasts; shares compounds with T cruzi growth-1; NIH/3T3 viability, CellTiter-Glo ATP luminescence, 90 h; inhibition, % at 24.9 µM; 56% of 5,600 active;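 active means mean loss of cell viability signal at or above a set limit, and enough replicates individually reaching it; inconclusive means meets only the mean limit or only the replicate share; inactive means meets neither condition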;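 further: 0% = median of neutral control wells and 100% = median of positive control wells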
Starred values were filed as active, the others as inactive; ? = inconclusive; . = no result given; ! = repeats disagree. The list is not random: actives were taken first. Their share in the collection is about 6.8%.

SMILES	C diff growth	Pf Dd2 growth	T cruzi growth-1	T cruzi growth-2	T cruzi growth-3	NIH3T3 tox	3T3 cytotox 2
COc1ccc(S(=O)(=O)N2CCCCN3[C@H](C2)[C@H](c2ccc(-c4cccnc4)cc2)[C@@H]3CO)cc1	-4.0	30.0	104.0*	87.4	16.2	12.8	21.8
C[C@H]1CN([C@@H](C)CO)S(=O)(=O)c2ccc(-c3cccc(F)c3)cc2O[C@H]1CN(C)S(=O)(=O)c1ccccc1	-3.6	-63.3	118.9*	99.0*	106.2*	42.1*	62.1*
COc1cccc(C#Cc2cnc3c(c2)C(=O)N([C@H](C)CO)C[C@@H](C)[C@@H](CN(C)C)O3)c1	-1.9	-25.5	89.7	.	.	.	.
C[C@@H]1CN([C@H](C)CO)S(=O)(=O)c2ccc(-c3cccc(F)c3)cc2O[C@@H]1CN(C)S(=O)(=O)c1ccccc1	-1.1	-33.4	114.5*	97.4*	84.2	26.3	54.0*
C[C@H]1CN([C@@H](C)CO)S(=O)(=O)c2ccc(C#CCN(C)C)cc2O[C@@H]1CN(C)C(=O)C1CCC1	-3.3	1.1	104.8*	105.6*	94.8	3.3	-9.5
Cc1noc(C)c1S(=O)(=O)N(C)C[C@@H]1Oc2ccc(NS(=O)(=O)c3ccc(F)cc3)cc2CC(=O)N([C@@H](C)CO)C[C@@H]1C	-9.1	-1.3	45.1	.	.	.	.
CCCC#Cc1cnc2c(c1)C(=O)N([C@@H](C)CO)C[C@@H](C)[C@@H](CN(C)C(=O)CCN1CCCCC1)O2	-1.8	8.0	.	.	.	.	.
COc1cccc(S(=O)(=O)N(C)C[C@H]2Oc3cc(C4=CCCC4)ccc3S(=O)(=O)N([C@@H](C)CO)C[C@H]2C)c1	1.9	-4.5	73.9	.	.	.	.
C[C@H](CO)N1C[C@H](C)[C@@H](CN(C)C(=O)Nc2ccc3c(c2)OCO3)Oc2cc(C#Cc3ccccc3)ccc2S1(=O)=O	7.1	-71.2	131.2*	104.0*	70.6	3.6	13.1
O=C(Nc1cc(F)ccc1F)N[C@@H]1C=C[C@H](CC(=O)N2CCc3ccccc3C2)O[C@@H]1CO	.	0.4	16.7	.	.	.	.
C[C@@H]1CN([C@H](C)CO)S(=O)(=O)c2ccc(-c3ccncc3)cc2O[C@H]1CN(C)C	-2.9	24.8	23.6	.	.	.	.
Cc1ccc(S(=O)(=O)N(C)C[C@@H]2OCCCC[C@H](C)Oc3ccc(NC(=O)Nc4ccc(F)cc4)cc3C(=O)N([C@@H](C)CO)C[C@H]2C)cc1	.	?	106.4*	102.0*	52.8	-0.5	7.6
O=C(C[C@H]1CC[C@@H]2[C@H](COC[C@@H](O)CN2C(=O)Nc2ccc(Cl)c(Cl)c2)O1)NCc1ccc(Cl)c(Cl)c1	.	-1.1	98.3*	88.3	101.6*	31.5	106.3*
CCCC(=O)N1CC2(CN(C(=O)C3CCC3)C2)c2c(n(C)c3cc(OC)ccc23)[C@H]1CO	0.8	3.1	.	.	.	.	.
CCCC#Cc1ccc2c(c1)O[C@H](CN(C)S(C)(=O)=O)[C@@H](C)CN([C@H](C)CO)S2(=O)=O	6.7	-7.0	26.2	.	.	.	.
Fc1cccc(CN2C[C@@H]3N[C@H](C2)C3c2ccc(-c3cncnc3)cc2)c1 (stereo partly specified)	-0.9	-51.9	.	.	.	.	.
COc1ccc(S(=O)(=O)N(C)C[C@H]2Oc3c(NC(=O)Nc4cccc5ccccc45)cccc3C(=O)N([C@H](C)CO)C[C@@H]2C)cc1	-0.1	-66.7	117.0*	108.3*	61.1	-0.3	16.4
COc1ccc(NC(=O)Nc2ccc3c(c2)C(=O)N([C@H](C)CO)C[C@@H](C)[C@H](CN(C)S(=O)(=O)c2ccccc2)OCCCC[C@H](C)O3)cc1	-17.9	-18.3	-2.5	.	.	.	.
O=C(CN1CCOCC1)N1CC(=O)N2[C@H](C1)[C@H](c1ccc(C3=CCCCC3)cc1)[C@@H]2CO	3.2	52.3	.	.	.	.	.
COCCNC(=O)C[C@H]1CC[C@H]2[C@@H](COC[C@@H](O)CN2S(=O)(=O)c2ccccc2F)O1	3.2	.	28.4	.	.	.	.
CC(C)CC#Cc1ccc2c(c1)O[C@@H](CN(C)S(=O)(=O)c1ccc(F)cc1)[C@H](C)CN([C@@H](C)CO)S2(=O)=O	18.2	-68.0	.	.	.	.	.
CC(C)CC#Cc1ccc2c(c1)O[C@@H](CN(C)S(=O)(=O)c1ccc(F)cc1)[C@@H](C)CN([C@@H](C)CO)S2(=O)=O	6.0	-52.7	.	.	.	.	.
C[C@@H]1CCCCO[C@H](CN(C)Cc2ccc3c(c2)OCO3)[C@H](C)CN([C@H](C)CO)C(=O)c2cc(NC(=O)Nc3ccccc3)ccc2O1	20.2	?	114.1*	?	102.8*	9.8	103.9*
COc1ccc(NC(=O)Nc2ccc3c(c2)C(=O)N([C@@H](C)CO)C[C@H](C)[C@H](CN(C)Cc2ccccc2)OCCCC[C@H](C)O3)cc1	-0.2	-53.0	90.1	.	.	.	.
CCCNC(=O)[C@@H]1[C@@H](CO)[C@@H]2Cn3c(ccc(C4=CCCC4)c3=O)[C@H]1N2	-1.2	3.3	99.6*	-3.6	-18.8	-1.5	-6.8
SMILES	C diff growth	Pf Dd2 growth	T cruzi growth-1	T cruzi growth-2	T cruzi growth-3	NIH3T3 tox	3T3 cytotox 2
C[C@H]1CCCCO[C@H](CN(C)C(=O)c2ccncc2)[C@@H](C)CN([C@@H](C)CO)C(=O)c2cc(NC(=O)c3ccccc3)ccc2O1	-6.2	-6.9	99.6*	51.1	10.5	-3.8	-7.9
COc1ccc(NC(=O)N(C)C[C@@H]2OCCCC[C@@H](C)Oc3ccc(NS(=O)(=O)c4ccccc4)cc3C(=O)N([C@H](C)CO)C[C@@H]2C)cc1	4.8	-35.4	72.6	.	.	.	.
C[C@H]1CN([C@@H](C)CO)S(=O)(=O)c2ccc(C#CCC3CCCC3)cc2O[C@H]1CN(C)C(=O)CN(C)C	0.8	-69.1	106.7	.	.	.	.
CN1C(=O)c2cc(NC(=O)C3CC3)ccc2OC[C@H]2O[C@@H](CC(=O)NCc3ccccc3F)CC[C@@H]21	-2.8	-12.4	.	.	.	.	.
COc1ccccc1CNC(=O)C[C@H]1C[C@@H]2c3cc(NC(=O)Nc4ccc(C(F)(F)F)cc4)ccc3O[C@@H]2[C@H](CO)O1	16.6	-76.1	65.8	.	.	.	.
C[C@H]1CN([C@@H](C)CO)C(=O)c2cccc(NC(=O)CCCCCC(=O)Nc3ccccc3N)c2O[C@@H]1CN(C)C(=O)Nc1ccccc1	-2.3	-33.6	.	.	.	.	.
C[C@@H]1CN([C@H](C)CO)C(=O)c2cc(NC(=O)Nc3ccc(F)cc3)ccc2O[C@@H]1CN(C)Cc1ccc(-c2ccccc2)cc1	69.3	7.1	?	95.3*	88.8	111.3*	106.2*
COc1ccc(S(=O)(=O)Nc2ccc3c(c2)C(=O)N([C@H](C)CO)C[C@H](C)[C@H](CN(C)S(=O)(=O)c2ccc(OC)cc2)OCCCC[C@H](C)O3)cc1	-2.8	-57.8	99.8*	109.3*	64.3	1.8	8.6
